# From PubChem BioAssay (NCATS)
# Several values for one entry are separate records, joined by “and”; a condition that tells them apart may be missing. Identical values can stand only once. Inconclusive results are not listed. A call without a number means that no potency is given here. Activity calls are given as the source filed them. Unless noted, calls follow the shape of the dose curve; as a rule, active = well fitted curve in the direction sought with a large enough effect; inconclusive = small, poorly fitted or top-dose-only effect, or another doubt; inactive = no such curve, though single readings can be large; an effect the other way counts as inactive or inconclusive.
# Tests used:
# [1] = Cell Viability - Jurkat (AID 426;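 active = dose-dependent loss of cell ATP signal giving a full or clear fitted curve, ranked by lower potency value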;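 also: potency is read from the fitted curve at half-maximal effect; cells exposed to compound for 40 hours at 37 °C before ATP read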); details: qHTS
# Procedure, shortened: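 Cytotoxicity taken as drop in cellular ATP (CellTiter-Glo luminescence, 20 min room temperature) after 40 hr, 37C treatment of 5000 Jurkat Clone E6-1 cells per well; concentration-response fitted with Hill equation for AC50.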
# [2] = Cell Viability - HepG2 (AID 433; calls by dose curve;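 also: potency is read from the fitted curve at half-maximal effect; cells exposed to compound for 40 hours; potency for ATP loss meaning cytotoxicity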); details: qHTS
# Procedure, shortened: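 HepG2 cells, 1500 per well, treated 40 hr at 37 °C in complete medium; viability from intracellular ATP by CellTiter-Glo luminescence. Normalized to DMSO and 100 uM tamoxifen; AC50 from Hill fit of qHTS concentration-response.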
# [3] = Cell Viability - HUV-EC-C (AID 542); details: HUV-EC-C endothelial cell viability, qHTS; series mostly up to 92.2 µM;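 also: cells exposed to compound for 40 hours; nearly all actives have a fitted effect of over 35% in size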
# Procedure, shortened: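 CellTiter-Glo luminescence measured ATP loss in HUV-EC-C cells (1000/well) after 40 hr compound exposure at 37 °C, in complete culture medium. Concentration-response data were Hill-fitted to give AC50.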
# [4] = Cell Viability - H-4-II-E (AID 543); details: H-4-II-E rat hepatoma viability; series mostly up to 92.2 µM;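 also: cells exposed to compound for 40 hours; nearly all actives have a fitted effect of over 35% in size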; also: potency is read from the fitted curve at half-maximal effect
# Procedure, shortened: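 CellTiter-Glo luminescence (intracellular ATP) measured after 40 h compound exposure at 37 °C in H-4-II-E rat hepatoma cells seeded at 1500/well. Values are AC50s fitted with the standard Hill equation.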
# [5] = Cellular Toxicity (caspase-3) Jurkat (AID 655); details: Jurkat caspase-3 activation, luminescence, DMSO = 0%, tamoxifen = 100%; at 92.2 µM (top of the series);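 also: cells exposed to compound for 16 h at 37 °C before reading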
# Procedure, shortened: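 Jurkat cells (5000/well) in complete medium exposed 16 h at 37 C; caspase-3/7 activity read by Caspase-Glo luminescence after 20 min at room temperature. Normalized to DMSO and 100 uM tamoxifen; AC50 from Hill fits.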
# [6] = Cell Viability - LYMP2-007 (AID 979); details: LYMP2-007 lymphoblastoid cell viability; series mostly up to 92.2 µM;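 also: cells exposed to compound for 24 h before reading; nearly all actives have a fitted effect of over 60% in size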; also: potency is read from the fitted curve at half-maximal effect
# Procedure, shortened: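 AC50 values come from Hill-equation fits of luminescent intracellular ATP (CellTiter-Glo, 30 min, room temperature) following 24 h compound exposure at 37 C. Cells: LYMP2-007 lymphoblastoid line, 2500 per well, in complete culture medium.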
# [7] = Cell Viability - LYMP2-010 (AID 981); details: LYMP2-010 lymphoblastoid cell viability, qHTS; series mostly up to 92.2 µM; also: nearly all actives have a fitted effect of over 55% in size; also: potency is read from the fitted curve at half-maximal effect
# Procedure, shortened: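 CellTiter-Glo ATP luminescence measured cytotoxicity after 24 h compound exposure at 37 C. LYMP2-010 cells were seeded at 2500/well, with tetraoctylammonium bromide as control; concentration-response curves gave AC50 values by the Hill equation.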
# [8] = Cell Viability - LYMP2-012 (AID 982); details: LYMP2-012 lymphoblastoid cell viability qHTS; series mostly up to 92.2 µM;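 also: cellular ATP by luciferase luminescence where a drop means cytotoxicity; cells exposed to compound for one day before reading; nearly all actives have a fitted effect of over 55% in size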; also: potency is read from the fitted curve at half-maximal effect
# [9] = Cell Viability - LYMP2-014 (AID 983); details: LYMP2-014 lymphoblastoid cells, viability qHTS; series mostly up to 92.2 µM; also: nearly all actives have a fitted effect of over 50% in size; also: potency is read from the fitted curve at half-maximal effect
# Procedure, shortened: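 Intracellular ATP loss, read by luciferase luminescence, measures acute cytotoxicity after 24 h compound exposure of lymphoblastoid LYMP2-014 cells (2500/well, 37 C). Concentration-response data fitted to the Hill equation for AC50.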
# [10] = Cell Viability - LYMP2-016 (AID 984); details: LYMP2-016 lymphoblastoid cell viability, qHTS; series mostly up to 92.2 µM; also: nearly all actives have a fitted effect of over 55% in size; also: potency is read from the fitted curve at half-maximal effect
# Procedure, shortened: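 Human lymphoblastoid LYMP2-016 cells, 2500 per well, treated with compounds for 24 h at 37 C. Viability read as intracellular ATP by CellTiter-Glo luminescence after 30 min at room temperature; AC50 from Hill fits of concentration-response.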
# [11] = Cell Viability - LYMP2-018 (AID 985); details: LYMP2-018 lymphoblastoid cells, viability (qHTS); series mostly up to 92.2 µM; also: nearly all actives have a fitted effect of over 50% in size; also: potency is read from the fitted curve at half-maximal effect
# Procedure, shortened: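 Viability read as CellTiter-Glo luminescence (cellular ATP) after 24 hr compound exposure at 37 C of 2500 LYMP2-018 lymphoblastoid cells/well, pre-plated 5 hr. Hill-equation modelling gave AC50.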
# [12] = Cell Viability - LYMP2-020 (AID 986); details: series mostly up to 92.2 µM; also: nearly all actives have a fitted effect of over 55% in size; also: potency is read from the fitted curve at half-maximal effect
# Procedure, shortened: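 Cytotoxicity in qHTS format: luminescent ATP readout from CellTiter-Glo after 24 h compound exposure at 37 C in complete medium. LYMP2-020 lymphoblastoid cells were seeded at 2500/well; concentration-response data fitted to the Hill equation for AC50.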
# [13] = Cell Viability - LYMP2-022 (AID 987); details: LYMP2-022 lymphoblastoid cell viability; series mostly up to 92.2 µM; also: nearly all actives have a fitted effect of over 55% in size; also: potency is read from the fitted curve at half-maximal effect
# Procedure, shortened: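 Cytotoxicity read as decreased cellular ATP (CellTiter-Glo luminescence, 30 min room temperature) after 24 hours compound exposure of 2500 lymphoblastoid LYMP2-022 cells/well at 37 C. Concentration-response data fitted with standard Hill equation for AC50.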
# [14] = Cell Viability - LYMP2-024 (AID 988); details: LYMP2-024 lymphoblastoid cell viability; series mostly up to 92.2 µM; also: nearly all actives have a fitted effect of over 60% in size; also: potency is read from the fitted curve at half-maximal effect
# Procedure, shortened: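 Cytotoxicity was taken as a decrease in ATP (CellTiter-Glo luminescence) after 24 hr compound exposure at 37 C of LYMP2-024 lymphoblastoid cells, 2500 cells/well. Concentration-response data were fitted to the Hill equation to give AC50.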
# [15] = Cell Viability - LYMP2-026 (AID 989); details: LYMP2-026 lymphoblastoid cell viability, qHTS; series mostly up to 92.2 µM; also: nearly all actives have a fitted effect of over 50% in size; also: potency is read from the fitted curve at half-maximal effect
# Procedure, shortened: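 Cytotoxicity read as ATP-dependent luminescence (CellTiter-Glo, 30 min room temperature) after 24 h compound treatment at 37 C. LYMP2-026 lymphoblastoid line seeded at 2500 cells/well; AC50 derived by standard Hill equation.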
# [16] = Cell Viability - LYMP1-002 - Assay at 24 hr (AID 993); details: LYMP1-002 lymphoblastoid cells viability; series mostly up to 92.2 µM; also: potency is read from the fitted curve at half-maximal effect
# Procedure, shortened: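 qHTS cytotoxicity at 24 h: CellTiter-Glo ATP luminescence in lymphoblastoid line LYMP1-002 incubated with compound at 37 °C. Concentration-response modeled with the Hill equation for AC50; tetraoctylammonium bromide served as positive control.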
# [17] = qHTS assay for small molecule agonists of retinoid X receptor alpha signaling (AID 588544; calls by dose curve); details: HEK293T RXRa-UAS-bla, beta-lactamase reporter, 18 h; 530 nm emission
# [18] = target: Retinoic acid receptor RXR-alpha (Homo sapiens) (UniProt P19793); test: as above; details: HEK293T RXRa-UAS-bla, beta-lactamase reporter, 18 h; series mostly up to 76.7 µM
# Chain of Retinoic acid receptor RXR-alpha (Homo sapiens) (P19793 whole entry, looked up): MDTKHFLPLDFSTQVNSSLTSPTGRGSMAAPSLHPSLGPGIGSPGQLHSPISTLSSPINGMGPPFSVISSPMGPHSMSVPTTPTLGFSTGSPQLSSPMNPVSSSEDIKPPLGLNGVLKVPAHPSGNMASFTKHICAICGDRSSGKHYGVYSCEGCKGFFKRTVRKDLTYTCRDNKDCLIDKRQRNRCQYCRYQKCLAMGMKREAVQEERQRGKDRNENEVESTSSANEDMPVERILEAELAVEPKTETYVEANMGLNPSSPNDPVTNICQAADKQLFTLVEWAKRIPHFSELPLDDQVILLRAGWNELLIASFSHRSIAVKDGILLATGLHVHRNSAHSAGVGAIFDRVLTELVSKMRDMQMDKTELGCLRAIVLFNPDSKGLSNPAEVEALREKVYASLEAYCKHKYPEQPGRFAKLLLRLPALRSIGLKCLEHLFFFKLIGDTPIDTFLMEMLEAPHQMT
# [19] = target: Thyroid hormone receptor beta (Homo sapiens) (UniProt P10828); test: qHTS assay for small molecule agonists of thyroid hormone receptor beta signaling (AID 588545; calls by dose curve); details: TR-UAS-bla GripTite HEK 293, beta-lactamase ratio, agonist mode, 18 h, percent of T3 response, DMSO as zero; series mostly up to 76.7 µM
# Chain of Thyroid hormone receptor beta (Homo sapiens) (P10828 whole entry, looked up): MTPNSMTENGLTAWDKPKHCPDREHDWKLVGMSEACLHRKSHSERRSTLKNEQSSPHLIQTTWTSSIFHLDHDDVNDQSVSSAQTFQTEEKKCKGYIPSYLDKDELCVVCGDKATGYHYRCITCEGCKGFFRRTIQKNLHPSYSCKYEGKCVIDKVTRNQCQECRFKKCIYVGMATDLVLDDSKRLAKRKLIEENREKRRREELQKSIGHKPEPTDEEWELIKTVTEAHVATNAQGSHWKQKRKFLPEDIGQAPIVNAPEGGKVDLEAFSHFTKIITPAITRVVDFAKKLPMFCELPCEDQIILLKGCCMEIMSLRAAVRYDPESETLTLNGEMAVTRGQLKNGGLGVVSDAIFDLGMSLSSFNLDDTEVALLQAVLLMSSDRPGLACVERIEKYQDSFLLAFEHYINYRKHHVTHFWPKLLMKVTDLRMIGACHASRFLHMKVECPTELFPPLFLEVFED
# Procedure, shortened: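 TR-UAS-bla GripTite HEK 293 cells (2500/well, medium with 2% charcoal/dextran FBS) were treated in agonist mode for 18 h at 37 C, titrated. Beta-lactamase was read by CCF4 ratio after 2 h; normalized to 10 nM T3 (100%) and DMSO, Hill-fitted for EC50 and efficacy.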
# [20] = target: Voltage-gated inwardly rectifying potassium channel KCNH2 (Homo sapiens) (UniProt Q12809); test: qHTS Assay for Small Molecule Inhibitors of the Human hERG Channel Activity (AID 588834); details: U2OS BacMam hERG, FluxOR thallium flux fluorescence; series mostly up to 92.2 µM;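 also: top concentration of the series differs between compounds; lower thallium flux fluorescence means stronger hERG block; nearly all actives have a fitted effect of over 50% in size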
# Chain of Voltage-gated inwardly rectifying potassium channel KCNH2 (Homo sapiens) (Q12809 whole entry, looked up): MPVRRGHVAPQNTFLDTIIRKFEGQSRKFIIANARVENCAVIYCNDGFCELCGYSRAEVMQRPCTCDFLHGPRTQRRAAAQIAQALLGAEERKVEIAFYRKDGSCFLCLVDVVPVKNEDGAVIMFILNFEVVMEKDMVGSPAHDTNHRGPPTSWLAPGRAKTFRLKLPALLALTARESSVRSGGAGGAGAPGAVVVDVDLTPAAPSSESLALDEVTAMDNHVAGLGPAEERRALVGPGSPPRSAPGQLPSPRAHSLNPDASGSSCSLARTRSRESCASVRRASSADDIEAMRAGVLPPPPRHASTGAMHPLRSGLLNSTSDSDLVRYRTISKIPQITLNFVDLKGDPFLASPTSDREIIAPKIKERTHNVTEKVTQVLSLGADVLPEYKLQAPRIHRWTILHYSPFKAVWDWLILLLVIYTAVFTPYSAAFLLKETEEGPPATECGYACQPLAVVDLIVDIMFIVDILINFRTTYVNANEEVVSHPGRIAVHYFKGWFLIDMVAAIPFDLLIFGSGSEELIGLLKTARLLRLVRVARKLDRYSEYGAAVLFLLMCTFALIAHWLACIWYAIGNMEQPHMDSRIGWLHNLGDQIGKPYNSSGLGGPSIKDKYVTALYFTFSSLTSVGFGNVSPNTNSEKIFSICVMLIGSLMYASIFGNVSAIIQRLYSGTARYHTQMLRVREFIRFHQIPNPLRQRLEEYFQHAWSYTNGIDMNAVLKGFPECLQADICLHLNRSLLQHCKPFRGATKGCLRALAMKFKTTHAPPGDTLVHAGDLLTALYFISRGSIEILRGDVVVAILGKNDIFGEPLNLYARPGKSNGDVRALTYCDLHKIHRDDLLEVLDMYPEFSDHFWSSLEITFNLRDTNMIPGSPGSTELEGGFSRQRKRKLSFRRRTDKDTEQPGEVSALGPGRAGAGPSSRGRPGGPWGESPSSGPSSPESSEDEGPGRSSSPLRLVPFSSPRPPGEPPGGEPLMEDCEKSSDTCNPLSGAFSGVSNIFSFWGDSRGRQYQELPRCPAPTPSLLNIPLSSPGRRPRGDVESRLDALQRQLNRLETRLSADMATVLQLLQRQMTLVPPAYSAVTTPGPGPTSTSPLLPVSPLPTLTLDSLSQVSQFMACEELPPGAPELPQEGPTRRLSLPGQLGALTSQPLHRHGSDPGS
# Procedure, shortened: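 Thallium serves as surrogate for K+ influx through BacMam-delivered hERG in U2OS cells. Compounds are added for about 10 minutes after dye loading; stimulation buffer then starts flux, monitored kinetically on FDSS.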
SMILES,Potency [1],Potency [2],outcome [3],Potency [4],caspase-3 activation [5],Potency [6],Potency [7],Potency [8],Potency [9],Potency [10],Potency [11],Potency [12],Potency [13],Potency [14],Potency [15],Potency [16],max response [17],outcome [18],outcome [19],Potency [20]
C/C=C\c1ccc(OC)cc1,> 92 µM (inactive),> 92 µM (inactive),inactive,inactive,-0.717% (inactive),inactive,inactive,inactive,inactive,inactive,inactive,inactive,inactive,inactive,inactive,inactive,-9.52%,inactive,inactive,inactive
COC(=O)CCCCC(=O)OC,> 92 µM (inactive),> 92 µM (inactive),inactive,inactive,2.55% (inactive),inactive,inactive,inactive,inactive,inactive,inactive,inactive,inactive,inactive,inactive,inactive,-8.22% and -17.2% and -16.7%,inactive,inactive,inactive
Cc1ccccc1C,> 92 µM (inactive),> 92 µM (inactive),inactive,inactive,3.87% (inactive) and 7.19% (inactive),inactive,inactive,inactive,inactive,inactive,inactive,inactive,inactive,inactive,inactive,inactive,-0.877% and 16.9%,inactive,inactive,inactive
COc1c2ccoc2cc2oc(=O)ccc12,> 92 µM (inactive),> 92 µM (inactive),inactive,inactive,-0.404% (inactive),inactive,inactive,inactive,inactive,inactive,inactive,inactive,inactive,inactive,inactive,inactive,–,–,inactive,inactive
CN(C)CCCCCCN(C)C,> 92 µM (inactive),> 92 µM (inactive),inactive,inactive,-2.92% (inactive),inactive,inactive,inactive,inactive,inactive,inactive,inactive,inactive,inactive,inactive,inactive,-13.8%,inactive,inactive,–
COc1ccc2nc(N)sc2c1,> 92 µM (inactive),> 92 µM (inactive),inactive,inactive,-5.35% (inactive),inactive,inactive,inactive,inactive,inactive,inactive,inactive,inactive,inactive,inactive,inactive,-6.78% and -2.22%,inactive,inactive,inactive
CCCCCCCCCCCCCCC1CO1 (stereo not drawn),> 92 µM (inactive),> 92 µM (inactive),inactive,inactive,0.846% (inactive),inactive,inactive,inactive,inactive,inactive,inactive,inactive,inactive,inactive,inactive,inactive,-14.5% and -12.1%,inactive,inactive,inactive
C=CC(=O)OCCOCCOCCOCCOC(=O)C=C,6.78 µM (active) and 12.4 µM (active),> 92 µM (inactive),–,20 µM (active),–,20 µM (active),15.8 µM (active),12.6 µM (active),20 µM (active) and 25.1 µM (active),20 µM (active) and 15.8 µM (active),15.8 µM (active),12.6 µM (active) and 15.8 µM (active),12.6 µM (active),12.6 µM (active) and 15.8 µM (active),15.8 µM (active) and 20 µM (active),25.1 µM (active),–,–,inactive,inactive
Cc1ccc([N+](=O)[O-])c(C)c1,> 92 µM (inactive),> 92 µM (inactive),inactive,inactive,0.882% (inactive),inactive,inactive,inactive,inactive,inactive,inactive,inactive,inactive,inactive,inactive,inactive,-5.33% and -0.658%,inactive,inactive,inactive
CC(C)=CCCC(C)CCO (stereo not drawn),> 92 µM (inactive),> 92 µM (inactive),inactive,inactive,2.37% (inactive),inactive,inactive,inactive,inactive,inactive,inactive,inactive,inactive,inactive,inactive,inactive,-10.2% and -2.4%,inactive,inactive,inactive
CCCCCCCCO,> 92 µM (inactive),> 92 µM (inactive),inactive,inactive,-0.397% (inactive),inactive,inactive,inactive,inactive,inactive,inactive,inactive,inactive,inactive,inactive,inactive,-1.34% and -17.2% and -8.68%,inactive,inactive,inactive
Cc1cccc([N+](=O)[O-])c1C,> 92 µM (inactive),> 92 µM (inactive),inactive,inactive,0.0783% (inactive),inactive,inactive,inactive,inactive,inactive,inactive,inactive,inactive,inactive,inactive,inactive,-8% and -5.71%,inactive,inactive,inactive
